# Bioassay records as filed in PubChem.
# G9a inh = G9a (human) methyltransferase inhibition. 350,000 tested, 8.8% active. G9a H3K9 monomethylation, AlphaScreen, 2 h. Potency, µM (top dose mostly 102 µM), for the others: top-dose activity, negative = inhibition, hits mostly inhibitors; note: % is set by controls: 0 for no effect and ±100 for the full control effect; nearly all actives have a fitted effect of over 75% in size
# Target sequence (Q96KQ7 913-1193 limits assumed): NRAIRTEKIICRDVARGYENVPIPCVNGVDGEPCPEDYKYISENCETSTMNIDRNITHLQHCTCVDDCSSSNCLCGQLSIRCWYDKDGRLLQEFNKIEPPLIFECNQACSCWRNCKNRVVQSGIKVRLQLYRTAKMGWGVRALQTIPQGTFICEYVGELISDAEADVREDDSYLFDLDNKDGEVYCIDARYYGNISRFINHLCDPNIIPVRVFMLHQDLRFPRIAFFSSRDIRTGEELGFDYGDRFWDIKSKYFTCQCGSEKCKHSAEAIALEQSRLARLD
#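 G9a (20 nM) preincubated 15 min RT with compounds, then 500 nM biotinylated H3K9 peptide and 20 uM SAM added; 2 h RT reaction. Monomethyl-H3K9 product detected by AlphaScreen with anti-H3K9me1 antibody, streptavidin donor and anti-rabbit IgG acceptor beads.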
# Sfp inh = inhibitors of Bacillus subtilis Sfp phosphopantetheinyl transferase. Biochemical Sfp PPTase activity, qHTS. Q9F4F7. Potency, µM, for inactives: largest response in the series, negative = inhibition, most hits filed as inhibitors. 310,000 tested, 3.5% active. AID 1490;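 note: the enzyme is Sfp with the accession as filed and its product quenches rhodamine fluorescence; 0% = enzyme reaction without inhibitor and -100% = no enzyme wells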
#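 After 15 min at room temperature with compound, 15 nM Sfp received 5 uM rhodamine-CoA plus 12.5 uM BHQ-2-ybbR (50 mM Hepes pH 7.6, 10 mM MgCl2). Rate came from the fluorescence difference over 30 min, ex 525/em 598 nm.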
# JMJD2A Tudor inh = blocks the human JMJD2A Tudor domain | O75164 | AlphaScreen JMJD2A-Tudor / H3K4me3 peptide binding | Potency, µM (series often up to 114 µM), without a hit: at the top dose activity change, negative = inhibition, actives largely listed as inhibitors | 390,000 tested, 4.4% active | AID 504339; note: % is set by controls: 0 for no effect and ±100 for the full control effect; nearly all actives have a fitted effect of over 50% in size
# BAZ2B block = inhibitors of human BAZ2B bromodomain; Potency, µM (series often up to 114 µM), inactives show at the top dose activity change, negative = inhibition, usual class: inhibitors; 360,000 tested, 4.4% active; AlphaScreen BAZ2B-H3K14Ac peptide displacement; Q9UIF8; note: % is set by controls: 0 for no effect and ±100 for the full control effect; nearly all actives have a fitted effect of over 60% in size
#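 AlphaScreen displacement of biotin-H3(5-23)K14Ac peptide (50 nM final) from BAZ2B (50 nM final) in PBS pH 7.4, 0.01% Tween-20; complex preformed 30 min RT, then compounds (top 110 uM) 30 min RT, beads 20 min dark.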
# HP1b binding inh = inhibitors of HP1-beta chromodomain binding to methylated histone tails. P83916. AlphaScreen HP1-beta / biotin-H3K9me3 peptide binding. Potency, µM (top dose mostly 114 µM), for the others: at the top dose activity change, negative = inhibition, actives largely listed as inhibitors. 390,000 tested, 0.56% active. AID 540317; note: nearly all actives have a fitted effect of over 70% in size
# Target sequence (P83916 whole entry, looked up): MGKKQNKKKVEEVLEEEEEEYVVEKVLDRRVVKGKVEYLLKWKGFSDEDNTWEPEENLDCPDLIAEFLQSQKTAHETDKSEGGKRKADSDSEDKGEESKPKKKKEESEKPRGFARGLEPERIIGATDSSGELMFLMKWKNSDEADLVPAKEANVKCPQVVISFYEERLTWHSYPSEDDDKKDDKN
#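 Compound inhibition of the preformed complex between 50 nM HP1-beta and 50 nM biotinylated H3K9me3 peptide was read by AlphaScreen. Buffer was PBS pH 7.4 with 0.01% Tween-20. Incubations ran 30 min at room temperature, with 10 ug/mL donor/acceptor beads.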
# PLK1 PBD inh = inhibitors of human PLK1 polo-box domain binding. Potency, µM, for the others: max response, negative = inhibition, most hits filed as inhibitors. 360,000 tested, 2.8% active. P53350. Plk1 PBD binding of FITC phosphopeptide, fluorescence polarization; note: series mostly up to about 57 µM; % is set by controls: 0 for no effect and ±100 for the full control effect; nearly all actives have a fitted effect of over 65% in size
# An asterisk follows results filed as active; ? = inconclusive; · = no result shown; [ ] = another dose, or the depositor's remark. Compounds with a hit are over-represented: about 12% of the library has one in this group of screens. Calls come from the whole dose curve; as a rule, active = well fitted curve in the direction sought with a large enough effect; inconclusive = small, poorly fitted or top-dose-only effect, or another doubt; inactive = no such curve, though single readings can be large; an effect the other way counts as inactive or inconclusive. Potency is the fitted concentration of half-maximal effect.
SMILES,G9a inh,Sfp inh,JMJD2A Tudor inh,BAZ2B block,HP1b binding inh,PLK1 PBD inh
Cc1ccc(-n2c(=O)c3c(C)c(C(=O)N(C)C)sc3n(CC(=O)C(C)(C)C)c2=O)cc1C,5.4%[59 µM],·,-25.7%,-1.2%,36.3%,·
C/C(CCC1CC(C)(C)OC1=O)=N\NC(N)=S (stereo not given),8.91µM*,44.7µM*,79.4µM*,?,-8.1%,4.4%
CCNc1nc(NC(C)C)nc(Oc2ccc(=O)n(C)n2)n1,·,6.4%,-5.9%,2.0%,28.6%,-7.2%
O=C(O)c1ccc(-c2ccccc2)[nH]1,-26.2%,17.8%,-22.5%,-6.7%,5.6%,-2.6%
CCOc1ccc(C(=O)CCC(=O)Nc2ncccc2O)cc1,1.1%[2.33 µM],·,-31.0%,56.2µM*,13.0%,-12.5%
Cc1nnsc1S(=O)(=O)Cc1ccccc1C(F)(F)F,-8.4%[12.7 µM],19.9%,2.8%,-1.0%,44.1%,8.9%
CCNC(=S)NNC(=O)c1cc(-c2cccnc2)nc2ccccc12,44.7µM*,10.2%,-20.4%,5.4%,22.9%,-21.0%
O=C1CCCc2c1cc(C(=O)Nc1ccc(Br)cn1)c(=O)n2-c1ccccc1,-38.1%[12.7 µM],?,79.4µM*,-4.2%,23.2%,-16.2%
Cc1ccc(C2/C(=C(/O)c3ccc4c(c3)CC(C)O4)C(=O)C(=O)N2CCCn2ccnc2)cc1 (stereo not given),44.7µM*,19.6%,11.3%,?,34.4%,1.4%
CC(=O)OCC(NC(=O)C(COCc1ccccc1)NC(=O)OC(C)(C)C)C1OC(n2cc(C)c(=O)[nH]c2=O)C(OC(C)=O)C1OC(C)=O (stereo not given),·,20.7%,-11.0%,·,43.4%,·
CC(C)CCC(CCNCc1ccccn1)c1ccc2c(c1)OCO2 (stereo not given),15.8µM*,-20.8%,39.8µM*,56.2µM*,9.5%,-4.7%
CCCn1c2ccccc2c2cnn(CC(=O)N3CCN(c4ccccc4)CC3)c(=O)c21,-27.8%[59 µM],·,-21.8%,-12.7%,6.8%,·
Cc1cc(=O)[nH]c(Nc2ccc(N(C)C)cc2)n1,?,7.1%,-11.4%,-33.5%,0.8%,3.1%
C/C(N)=C(/C#N)C(=O)COC(=O)c1ccccc1Oc1ccccc1,2.5%[12.7 µM],9.2%,?,-29.1%,-18.5%,26.7µM*
COn1c(=O)c(=O)n(O)c2ccccc21,-1.0%[59 µM],-28.7%,79.4µM*,?,-5.3%,-10.9%
CC(=O)Nc1ccc(SCC(CC(C)C)N2CCN(C)CCC2=O)cc1 (stereo not given),·,18.6%,-7.6%,·,33.8%,·
Cn1nc(-c2ccccc2)c(C(=O)NC(C(=O)O)c2ccccc2)c1Cl (stereo not given),·,1.0%,-11.9%,50.1µM*,23.3%,-17.9%
CC(C)[C@@H]1NC(=O)c2cc([N+](=O)[O-])cc(I)c2NCCC[C@@H](C(N)=O)NC(=O)[C@H](CO)NC1=O,39.8µM*,-15.5%,-18.3%,?,31.8%,-0.2%
Cc1ccc(NS(=O)(=O)c2ccc(Cl)nc2)c(C)c1,-5.5%,·,-8.8%,-0.9%,20.8%,-8.4%
COC(=O)Cc1ccc(O)c(N)c1,?,-7.9%,10µM*,-15.0%,?,9.47µM*
COc1ccccc1C(=O)Nc1cccc(C(=O)OCc2cc(=O)n3c4c(sc3n2)CCCC4)c1,4.7%[59 µM],·,-14.2%,-6.7%,18.4%,·
O=C(Oc1ccccc1)N1CCC2(CCCN(c3ccc(-c4ccccc4)cc3)C2)CC1,0.0%[12.7 µM],13.1%,·,·,·,·
Cc1ncc(CO)c(/C=N/NC(=O)c2cc(O)c(O)c(O)c2)c1O,?,20µM*,·,10µM*,·,·
COc1cc(/C=C2\SC(=S)N(C(Cc3ccccc3)C(=O)O)C2=O)ccc1O (stereo not given),·,?,-32.3%,35.5µM*,?,10.3%
COc1ccc(CCNC(=O)c2cc(C)oc2C)cc1OC,?,4.4%,2.1%,-17.4%,23.0%,4.6%
CCCCOc1ccc(C(=O)N/C(=C/C=C/c2ccccc2)C(=O)NC)cc1,-50.2%,?,-31.1%,-28.6%,6.8%,-20.3%
C=C(C)Cn1c(SCC(=O)N/N=C/c2ccccc2)nc2ccccc2c1=O,10.9%[59 µM],79.4µM*,-9.6%[57.1 µM],-0.9%,13.4%,?
Cc1cc(S(=O)(=O)Nc2ccc(N3CCOCC3)cc2)ccc1Br,39.8µM*,8.5%,?,?,-0.4%,-5.2%
Cc1ccc2nc(NC(=S)NC(=O)c3ccc(OC(C)C)cc3)sc2c1,·,-92.9%,-5.1%,56.2µM*,22.0%,-7.2%
